Screens (PubChem BioAssay)
CYP2C19 inh: human CYP2C19 inhibition | P33261 | CYP2C19 Supersomes, luciferin-H EGE luminescence, 30 min | inhibition, % at 5 µM | actives 21% (n = 96,000) | AID 778;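 active = CYP2C19 inhibition above a set limit at 5 µM in the primary screen, cut at about 50% in these data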;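 note: plate controls were negative control wells for no effect and 2.5 mM tranylcypromine positive control for full effect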
CYP2C19 activ: activators of human cytochrome P450 2C19. P33261. activation factor at 5 µM. 96,000 tested, under 10 active. AID 1025. recombinant CYP2C19, luciferin-H EGE luminescence; stronger effect = higher value; 0 = fully inhibited enzyme, 1 = untreated enzyme;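 active = activation factor of at least 2 at 5 µM in the primary screen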;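 note: 0 = wells with 2.5 mM tranylcypromine and 1 = vehicle-only wells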
EphB4 antag: blocks human EphB4 binding to ephrin-B2; AID 720; P54760; inhibition, % at 7 µM; actives 0.15% (n = 97,000); EphB4 LBD / TNYL-RAW-Alexa532 peptide, fluorescence polarization;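 active = inhibition above the screen-wide mean inhibition plus 3 SD, cut at about 15% in these data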;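 note: 0% = DMSO wells and 100% = excess unlabeled TNYL-RAW peptide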
CYP2C9 act: CYP2C9 (human) activation | P11712 | recombinant CYP2C9, luciferin-H conversion, luminescence; stronger effect = higher value; factor 1 = untreated enzyme, 0 = blocked | actives 1.4% (n = 96,000) | activation factor at 5 µM;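 active = activation factor of 2 or more for CYP2C9 at a 5 µM dose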;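 note: 0 = sulfaphenazole-blocked wells and 1 = vehicle-only wells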
Target sequence (P11712 whole entry, looked up): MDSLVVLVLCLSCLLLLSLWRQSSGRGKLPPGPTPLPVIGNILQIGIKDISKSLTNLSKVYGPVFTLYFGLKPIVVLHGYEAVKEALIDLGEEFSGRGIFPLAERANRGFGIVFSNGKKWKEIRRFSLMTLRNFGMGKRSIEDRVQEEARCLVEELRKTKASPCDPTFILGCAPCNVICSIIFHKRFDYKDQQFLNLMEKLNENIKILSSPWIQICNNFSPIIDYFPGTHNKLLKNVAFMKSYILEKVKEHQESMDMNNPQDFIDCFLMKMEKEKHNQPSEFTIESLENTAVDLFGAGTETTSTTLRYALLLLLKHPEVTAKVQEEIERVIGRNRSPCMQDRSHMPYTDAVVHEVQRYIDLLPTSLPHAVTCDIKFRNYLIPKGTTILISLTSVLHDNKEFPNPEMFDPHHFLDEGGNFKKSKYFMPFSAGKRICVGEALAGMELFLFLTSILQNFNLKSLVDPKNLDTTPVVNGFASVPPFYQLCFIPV
CYP2C9 inh: blocks human cytochrome P450 2C9 | inhibition, % at 5 µM | actives 20% (n = 96,000) | P11712 | CYP2C9 Supersomes, luciferin-H conversion, luminescence;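 active = blocking of liver enzyme CYP2C9 beyond about 50% at 5 µM, limit read from the data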
* marks the source's active call; other numbers are inactive results; · = not tested or not shown. The list is not random: actives were taken first. Their share in the collection is about 27%.

SMILES	CYP2C19 inh	CYP2C19 activ	EphB4 antag	CYP2C9 act	CYP2C9 inh
COC(=O)CSc1nc(N2CCCCC2)c2c(c1C#N)CCCC2	68.5*	0.3	-1.3	0.1	89.6*
Cc1ccc2nsnc2c1S(=O)(=O)N1CCN(CCc2ccccc2)CC1	91.5*	0.1	6.8	1.1	-12.6
CCCNC(=O)Nc1ccc2c(c1)N(C)C(=O)c1ccccc1S2	41.2	0.6	-1.2	0.2	78.9*
COc1cc(C=O)cc(OC)c1OS(=O)(=O)c1ccc(NC(C)=O)cc1	91.2*	0.1	-5.1	2.8*	-181.5
Cc1ccc(S(=O)(=O)N2CCN(C(=O)COc3ccc(-c4nnco4)cc3)CC2)cc1	10.3	0.9	5.4	0.7	30.4
CCOC(=O)Cc1csc(NS(=O)(=O)c2ccc3c4c(cccc24)C(=O)N3CC)n1	44.3	0.6	·	0	95.3*
O=C(Cc1c[nH]c2ccccc12)Nc1nc2ccccc2[nH]1	54.1*	0.5	-0.7	0.4	58.3*
FC(F)(F)c1cnc2c(-c3ccc(Cl)cc3Cl)noc2c1	19.5	0.8	-2.9	0.9	9.6
CCOC(=O)N1CCC(N2C(=O)c3cc(C(=O)NC4CCCCC4)ccc3C2O)CC1 (stereo not given)	23.6	0.8	-1.2	0.5	48.0
CCCS(=O)(=O)N1CCCC(C(=O)NCCN2CCC(Cc3ccccc3)CC2)C1 (stereo not given)	24.0	0.8	-0.8	0.4	64.6*
CS(=O)c1ccccc1COC(=O)Nc1ccc(Cl)cc1 (stereo not given)	94.6*	0.1	0.8	0.5	45.5
COc1ccc2nc(SCC(=O)Nc3cc(C)on3)[nH]c2c1	43.0	0.6	-1.7	0.6	39.4
Cc1ccccc1NC(=O)/C=C/c1cccc(C(F)(F)F)c1	5.0	0.9	-0.4	2.2*	-121.8
CCN(CC)CCN(Cc1cc2cc(C)ccc2[nH]c1=O)C(=O)Nc1ccccc1OC	14.8	0.9	0.6	0.9	8.2
CN(C)c1cccc(C(=O)Nc2ccc(N3CCOCC3)cc2)c1	2.4	1	1.1	1.8	-81.0
COc1cccc(C(=O)N(CN2CCCC2=O)c2cccc(Cl)c2)c1OC	16.7	0.8	-1.7	1	-1.4
COc1ccc(NC(=O)CSc2nnc(Cc3cccs3)n2-c2ccc(C)cc2)cc1	72.7*	0.3	1.8	0.5	51.2*
COc1ccc(S(=O)(=O)CCC(=O)NC2CCCCC2)cc1	4.1	1	·	1	3.3
O=S(=O)(/C=C/c1ccccc1)N1CCN(c2ccc(F)cc2)CC1	20.5	0.8	-1.8	0.9	9.5
Cc1cccc(N2CCN(C(=O)c3cc4c(=O)n(C)c5ccccc5c4n3C)CC2C)c1 (stereo not given)	99.0*	0	11.4	0.1	94.3*
COc1ccc(C2CC(c3cc(Br)ccc3F)n3nnnc3N2)cc1 (stereo not given)	38.1	0.6	·	0.4	63.8*
Cc1cc(C)c(S(C)(=O)=O)c(S(=O)c2ccc(Cl)cc2)n1 (stereo not given)	0.6	1	2.4	0.4	57.6*
COc1ccc(OC)c(C(=O)c2oc3ccccc3c2NC(C)=O)c1	98.1*	0	4.8	0.5	48.8
Cc1nnsc1NC(=O)OCc1ccc(C(C)(C)C)cc1	31.8	0.7	-0.2	0.9	12.3
CCOC(=O)Nc1sc(NS(=O)(=O)c2ccc(C)cc2)nc1C	4.0	1	-3.1	0.4	57.8*
SMILES	CYP2C19 inh	CYP2C19 activ	EphB4 antag	CYP2C9 act	CYP2C9 inh
CCCc1nc2ccccc2n1CCOc1ccccc1	61.2*	0.4	1.6	0.7	34.3
CCC1CCCCN1CC(=O)Nc1cc(C)nn1-c1nc(C)cc(C)n1 (stereo not given)	52.0*	0.5	5.4	0.1	93.4*
COc1ccc(C2N3CC4(C)CN2CC(C)(C3)C4O)cc1OC (stereo not given)	·	·	0.6	·	·
Cc1cccc(-n2cnc3c(c2=O)c2nc4ccccc4nc2n3Cc2ccco2)c1	49.7	0.5	·	0.6	42.5
COc1ccc(S(=O)(=O)NCc2ccncc2)cc1OC	100.0*	0	·	0.7	25.3
Cc1cccc(NC(=S)NNC(=O)c2sccc2C)c1	73.3*	0.3	-0.4	0.1	88.0*
CCc1c(C)nc2ncnn2c1N1CCCC(C(=O)NCCc2ccc(OC)cc2)C1 (stereo not given)	16.1	0.8	-5.5	0.6	36.5
O=C(CSc1nc(-c2ccco2)cc(C(F)(F)F)n1)Nc1ccc(C(=O)N2CCCCC2)cc1	55.4*	0.4	-7.2	0.1	85.3*
CC(=O)Nc1ccc(N2C(=O)CC(N3CC(C)OC(C)C3)C2=O)cc1 (stereo not given)	-28.4	1.3	-0.2	1.3	-26.8
O=C(NCSc1ccnc(SCNC(=O)c2ccccc2)n1)c1ccccc1	·	·	-3.8	·	·
CCCCNc1cc(=O)oc2ccccc12	28.2	0.7	7.3	0.9	12.8
COc1ccc(CNC(=O)CSc2ncn[nH]2)cc1	64.9*	0.4	3.2	1.1	-14.7
Cn1nnnc1SCC(=O)N1c2ccccc2CCc2ccccc21	28.8	0.7	4.9	0.9	12.2
CC(Sc1ccccc1)C(=O)Nc1ccc(N2CCOCC2)cc1 (stereo not given)	11.8	0.9	5.9	0.7	26.6
NS(=O)(=O)c1ccc(NC(=O)C2CCCN(S(=O)(=O)c3ccc(F)cc3)C2)cc1 (stereo not given)	7.9	0.9	4.6	0.8	16.4
CCOC(=O)Cn1c(S(=O)(=O)Cc2ccccc2Cl)nc(-c2ccccc2)c1-c1ccccc1	19.0	0.8	-7.3	0.6	41.6
O=C(Cc1ncc(C(F)(F)F)cc1Cl)N1CCN(c2ccccn2)CC1	17.8	0.8	3.6	1.2	-18.4
CC1CN(C(=O)c2ccccc2Sc2ccccc2C#N)CC(C)O1 (stereo not given)	21.7	0.8	0.9	0.8	21.7
Nc1ncnc2nc(SCc3ccccc3)[nH]c12	69.8*	0.3	1.1	0.6	42.1
C1=C(c2ccccc2)N2CCN=C2S1	2.4	1	2.2	0.9	7.4
Cn1c(N)c(C(=O)COC(=O)C2CCC(C(C)(C)C)CC2)c(=O)n(C)c1=O (stereo not given)	18.7	0.8	-1.6	1.3	-31.6
COc1ccc(S(=O)(=O)NC(C(C)C)C(C)C)cc1OC	·	·	5.9	·	·
COC(=O)CC1COc2ccccc2N1C(=O)c1ccc(C(C)(C)C)cc1 (stereo not given)	34.0	0.7	-7.1	0.2	77.1*
O=C(Nc1nccs1)C(=O)c1c[nH]c2ccccc12	63.0*	0.4	7.3	0.8	18.5
COc1ccc(C)cc1S(=O)(=O)N(C)CC(=O)N1CCC(C)CC1	·	·	-3.1	·	·
CCOC(=O)c1ccc(NC(=O)C2CCCN(S(=O)(=O)c3cnc[nH]3)C2)cc1 (stereo not given)	92.2*	0.1	8.5	0	95.7*
CCOC(=O)CSc1nc2c(sc(=S)n2Cc2ccco2)c(=O)n1-c1ccccc1	59.7*	0.4	9.5	0.3	68.8*
CNc1nc(OCC(F)(F)F)nc(N2CCOCC2)n1	-3.4	1	-3.5	1	-1.5
O=C(Cn1c(C(F)(F)F)nc2ccccc21)NCCN1CCCC1	-17.9	1.2	3.4	1.1	-13.4
CN1CCN(C2=C(Cl)C(=O)N(c3ccc(Cl)cc3)C2=O)CC1	87.7*	0.1	·	0.4	56.2*
